Assay results published in the supplement of paper PMC13380429.

Tested on: Vero E6 infected with SARS-CoV-2
Assay: inhibition of SARS-CoV-2 cytopathic effect; higher = more antiviral protection, active = above 15
Details: 48 h

Measured: inhibition of SARS-CoV-2 cytopathic effect

COc1cc(-n2c(=S)[nH]c3ccccc3c2=O)c(Cl)cc1Cl [mdivi-1]
inactive: 1 nM 0.74% | 8.33 nM 0.3% | 100 nM -0.2% | 833.33 nM -0.45% | 10000 nM -1.37%

CN1C(=O)N(C)C2C1N(C)C(=O)N2C (stereo not given) [mebicar]
inactive: 1 nM -5.8% | 8.33 nM -1.8% | 100 nM -3.06% | 833.33 nM -1.23% | 10000 nM -2.18%

COc1c(O)cc2c(c1O)[C@@H]1O[C@H](CO)[C@@H](O)[C@H](O)[C@H]1OC2=O [bergenin]
inactive: 1 nM -3.29% | 8.33 nM -2.26% | 100 nM -0.14% | 833.33 nM 0.39% | 10000 nM -1.22%

CCc1nc(C)ccc1O [emoxipin]
inactive: 1 nM 1.2% | 8.33 nM 3.95% | 100 nM 1.53% | 833.33 nM 0.68% | 10000 nM 1.33%

COc1ccc(Cl)c(Nc2ncnc3cc(OCC4CCN(C)CC4)c(OC)cc23)c1
inactive: 1 nM -1.15% | 8.33 nM -0.25% | 100 nM -0.48% | 833.33 nM -6.41% | 10000 nM -13.8%

NC[C@@H](O)CC(=O)O [aminohydroxybutyric-acid]
inactive: 1 nM -3.49% | 8.33 nM -1.06% | 100 nM -2.52% | 833.33 nM -2.28% | 10000 nM -0.71%

CC1(C)[C@@H](O)CC[C@]2(C)[C@H]3C(=O)C=C4[C@@H]5C[C@@](C)(C(=O)O)CC[C@]5(C)CC[C@@]4(C)[C@]3(C)CC[C@@H]12 [enoxolone]
inactive: 1 nM -3.08% | 8.33 nM -3.58% | 100 nM -1.05% | 833.33 nM 2.65% | 10000 nM -0.55%

Cc1ccc(NC2=NCCN2)c(Cl)c1 [tolonidine]
inactive: 1 nM 1.65% | 8.33 nM 0.34% | 100 nM 0.64% | 833.33 nM -0.01% | 10000 nM 0.42%

O=C(O)Cc1ccc(CCNS(=O)(=O)c2ccc(Cl)cc2)cc1 [daltroban]
inactive: 1 nM -0.21% | 8.33 nM 3.04% | 100 nM -1.18% | 833.33 nM -0.76% | 10000 nM 1.78%

C[C@H](NC(=O)/C(C#N)=C/c1cccc(Br)n1)c1ccccc1
inactive: 1 nM -2.07% | 8.33 nM -1.75% | 100 nM -2.65% | 833.33 nM 5.36% | 10000 nM -4.77%

CC(=O)Nc1ccc(CC(=O)O)cc1 [actarit]
inactive: 1 nM 1.96% | 8.33 nM -0.52% | 100 nM 0.35% | 833.33 nM -0.15% | 10000 nM -0.41%

O=C(O)c1cc(O)c2c(c1)[C@H]([C@H]1c3cc(C(=O)O)cc(O)c3C(=O)c3c(O[C@@H]4O[C@H](CO)[C@@H](O)[C@H](O)[C@H]4O)cccc31)c1cccc(O[C@@H]3O[C@H](CO)[C@@H](O)[C@H](O)[C@H]3O)c1C2=O [sennoside-A]
inactive: 1 nM -3.2% | 8.33 nM 0% | 100 nM 0.82% | 833.33 nM 0.38% | 10000 nM -2.08%

CC(C)N[C@H]1CCn2c(=O)[nH]c3cccc(c32)[C@@H]1O [zilpaterol]
inactive: 1 nM 0.575% | 8.33 nM -0.6% | 100 nM -1.14% | 833.33 nM -1.59% | 10000 nM -2.51%

COc1ccc(CCC(=O)Nc2nc3ccc(Cl)cc3s2)cc1OC
inactive: 1 nM -2.56% | 8.33 nM -3.14% | 100 nM -2.66% | 833.33 nM 0.12% | 10000 nM 0.38%

Cc1ncc[nH]1 [2-methylimidazole]
inactive: 1 nM -0.11% | 8.33 nM 1.86% | 100 nM 0.89% | 833.33 nM -3.06% | 10000 nM 0.33%

Cc1cc(C)cc(NC(=O)Cc2ccc(OC(C)(C)C(=O)O)cc2)c1 [efaproxiral]
inactive: 1 nM -0.22% | 8.33 nM -2.52% | 100 nM 1.44% | 833.33 nM 1.37% | 10000 nM -1.51%

Cc1nn(C)c2c1C(c1ccc(C(F)(F)F)cc1)C(C#N)=C(N)O2 (stereo not given)
inactive: 1 nM -1.05% | 8.33 nM -1.78% | 100 nM -1.6% | 833.33 nM -1.63% | 10000 nM 2.56%

COc1cc(Nc2c(C#N)cnc3cc(OCCCN4CCN(C)CC4)c(OC)cc23)c(Cl)cc1Cl [bosutinib]
inactive: 1 nM 0.33% | 8.33 nM -1.8% | 100 nM -1.97% | 833.33 nM -8.27% | 10000 nM -7.97%

Cn1c(=O)c2c(ncn2CC(O)CO)n(C)c1=O (stereo not given) [dyphylline]
inactive: 1 nM 1.96% | 8.33 nM -3.64% | 100 nM 0.25% | 833.33 nM 1.93% | 10000 nM -0.77%

O=C1CCC(N2C(=O)c3ccccc3C2=O)C(=O)N1 (stereo not given) [thalidomide]
inactive: 1 nM 5.17% | 8.33 nM -1.38% | 100 nM -2.47% | 833.33 nM -1.68% | 10000 nM -4.45%

CNc1cc2c(Nc3cccc(Br)c3)ncnc2cn1
inactive: 1 nM -1.96% | 8.33 nM -0.58% | 100 nM -1.36% | 833.33 nM -4.84% | 10000 nM -2.22%

Ic1cc(-c2ccccc2)ncn1 [4-iodo-6-phenylpyrimidine]
inactive: 1 nM -0.63% | 8.33 nM 0.56% | 100 nM -2.43% | 833.33 nM 1.94% | 10000 nM -1.36%

C[C@H](N)Cc1cccc(O)c1 [gepefrine]
inactive: 1 nM 1.14% | 8.33 nM 1.71% | 100 nM 1.51% | 833.33 nM 1.38% | 10000 nM 0.56%

CCS(=O)(=O)Nc1ccc2c(c1)/C(=C(/Nc1ccc(CN3CCCCC3)cc1)c1ccccc1)C(=O)N2 [hesperadin]
inactive: 1 nM 1.74% | 8.33 nM 3.12% | 100 nM 0.27% | 833.33 nM -9.14% | 10000 nM -10.5%

COc1cc(Cc2cnc(N)nc2N)cc(OC)c1OC [trimethoprim]
inactive: 1 nM -0.11% | 8.33 nM 0.21% | 100 nM -0.75% | 833.33 nM 2.08% | 10000 nM 2.04%

O=C(Nc1ccccc1)Nc1ccc(-c2ccc(C(=O)[C@@H]3CCC[C@@H]3C(=O)O)cc2)cc1
inactive: 1 nM -1.33% | 8.33 nM 1.31% | 100 nM 3.77% | 833.33 nM 1.06% | 10000 nM -1.53%

CC1(C)C(=O)N(c2ccc(C#N)c(C(F)(F)F)c2)C(=O)N1CCCCO
inactive: 1 nM 2.69% | 8.33 nM 0.32% | 100 nM 4.71% | 833.33 nM 0.45% | 10000 nM 1.21%

CN1C(C)(C)CCCC1(C)C [pempidine]
inactive: 1 nM -2.83% | 8.33 nM -0.7% | 100 nM -4.34% | 833.33 nM -1.68% | 10000 nM -2.1%

CC(COc1ccccc1Cc1ccccc1)N1CCCCC1 (stereo not given) [benproperine]
inactive: 1 nM -1.82% | 8.33 nM 0.63% | 100 nM -0.71% | 833.33 nM -3.69% | 10000 nM -3.54%

CC(=O)O[C@@]12CO[C@@H]1C[C@H](O)[C@@]1(C)C(=O)[C@H](O)C3=C(C)[C@@H](O)C[C@@](O)([C@@H](OC(=O)c4ccccc4)[C@H]21)C3(C)C [10-deacetylbaccatin]
inactive: 1 nM -0.5% | 8.33 nM 0.94% | 100 nM -1.67% | 833.33 nM -4.55% | 10000 nM -2.63%

Cn1nccc1Nc1nccc(-c2ccn([C@H](CO)c3ccc(Cl)c(F)c3)c(=O)c2)n1
inactive: 1 nM 0.72% | 8.33 nM 0.13% | 100 nM -0.395% | 833.33 nM -5.82% | 10000 nM -9.29%

NC(=O)[C@@H](CC1CC1)[C@@H](CCC(F)(F)F)C(=O)N[C@H]1N=C(c2ccccc2)c2cccc(F)c2NC1=O
inactive: 1 nM -0.36% | 8.33 nM -1.04% | 100 nM -3.47% | 833.33 nM -3.05% | 10000 nM -5.54%

COc1cccc(-n2nc(C(=O)O)cc2-c2ccc(C3CCCCC3)c(Cl)c2)c1
inactive: 1 nM 0.77% | 8.33 nM 1.66% | 100 nM 2.64% | 833.33 nM 1.95% | 10000 nM 6.19%

Cc1c(NC(=O)c2cc3c(s2)CCCC3)cccc1-c1cn(C)c(=O)c(Nc2ccc(C3C(=O)N(C)CCN3C)cc2)n1 (stereo in doubt)
inactive: 1 nM 2.73% | 8.33 nM -3.85% | 100 nM 3.38% | 833.33 nM 3.72% | 10000 nM 7.34%

OC[C@H]1O[C@@H](O[C@@H]2[C@H](O)[C@@H](O)[C@H](O[C@H]3[C@H](O)[C@@H](O)C(O)O[C@@H]3CO)O[C@@H]2CO)[C@H](O)[C@@H](O)[C@H]1O (stereo not given in full) [4-galactosyllactose]
inactive: 1 nM -1.88% | 8.33 nM -2.42% | 100 nM 1.58% | 833.33 nM 0.18% | 10000 nM -0.03%

CCOC(=O)[C@H](Cc1ccc([N+](=O)[O-])cc1)NC(=O)c1ccccc1
inactive: 1 nM 0.55% | 8.33 nM 1.63% | 100 nM 2.6% | 833.33 nM -1.21% | 10000 nM 0.3%

COc1ccc2cc(C(C)C(=O)Oc3ccc(C(N)=S)cc3)ccc2c1 (stereo not given)
inactive: 1 nM -0.75% | 8.33 nM 0.03% | 100 nM -0.37% | 833.33 nM 0.55% | 10000 nM 4.55%

CCC(=O)OCC(=O)[C@@]1(OC(=O)CC)[C@@H](C)C[C@H]2[C@@H]3CCC4=CC(=O)C=C[C@]4(C)[C@@]3(Cl)[C@@H](O)C[C@@]21C [beclomethasone-dipropionate]
inactive: 1 nM -9.44% | 8.33 nM -9.23% | 100 nM -11.4% | 833.33 nM -9.54% | 10000 nM -6.97%
